High-throughput results (PubChem BioAssay)
PfHsp90 set2: inhibits growth of yeast expressing Plasmodium falciparum Hsp90; S. cerevisiae expressing PfHsp90, BacTiter-Glo ATP, 48 h; yeast lacking PDR1 and PDR3 efflux regulators; inhibition, % at 9.4 µM; hit rate 0.32% among 310,000; AID 504621;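 active means every replicate shows inhibition above about 80%, whatever the replicate mean, limit read from the data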;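 further: 0% = DMSO neutral controls and 100% = 20 µM radicicol positive controls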
ARNT TACC3 PPI: ARNT/TACC3 interaction disruption | AlphaScreen His-ARNT PAS-B/GST-TACC3 binding, luminescence; TACC3 fragment carries E629A point mutation | inhibition, % at 9.99 µM | Q9Y6A5 | hit rate 0.66% among 390,000;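 active means mean inhibition of replicates at least 50% and at least half of replicates each reaching 50%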;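 further: 0% = complete ARNT plus TACC3 wells and 100% = ARNT alone without TACC3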
NSD2 HMT inh: NSD2 (human) methyltransferase inhibition. O96028. NSD2 peptide methylation, AlphaScreen, 120 min. inhibition, % at 12.5 µM. hit rate 0.54% among 310,000. AID 743445; in the data active means inhibition above about 50%
Casp6 inh: caspase-6 (human) enzyme inhibition. inhibition, % at 12.5 µM. AID 686996. hit rate 0.53% among 350,000. P55212. purified caspase-6, Z-VEID-R110 cleavage fluorescence;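 active means mean inhibition across replicates at least about 35%, with every replicate also reaching that limit, limit read from the data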;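 further: 0% = median of neutral control wells and 100% = no fluorescence left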
Target sequence (P55212 24-179 limits assumed): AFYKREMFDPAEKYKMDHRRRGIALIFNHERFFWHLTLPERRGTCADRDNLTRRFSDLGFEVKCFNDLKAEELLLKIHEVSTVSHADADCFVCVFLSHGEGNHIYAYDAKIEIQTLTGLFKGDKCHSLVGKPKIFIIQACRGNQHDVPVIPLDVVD
Target sequence (P55212 194-293 limits assumed): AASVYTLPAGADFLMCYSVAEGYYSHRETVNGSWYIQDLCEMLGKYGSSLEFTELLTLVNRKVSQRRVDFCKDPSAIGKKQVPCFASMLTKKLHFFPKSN
SIRT5 block: sirtuin-5 (human) deacylase inhibition. Purified SirT5, succinyl-peptide AMC, trypsin-coupled fluorescence. inhibition, % at 15 µM. Q9NXA8. hit rate 1.1% among 330,000. AID 652115; in the data active means inhibition above about 15%
Target sequence (Q9NXA8 whole entry, looked up): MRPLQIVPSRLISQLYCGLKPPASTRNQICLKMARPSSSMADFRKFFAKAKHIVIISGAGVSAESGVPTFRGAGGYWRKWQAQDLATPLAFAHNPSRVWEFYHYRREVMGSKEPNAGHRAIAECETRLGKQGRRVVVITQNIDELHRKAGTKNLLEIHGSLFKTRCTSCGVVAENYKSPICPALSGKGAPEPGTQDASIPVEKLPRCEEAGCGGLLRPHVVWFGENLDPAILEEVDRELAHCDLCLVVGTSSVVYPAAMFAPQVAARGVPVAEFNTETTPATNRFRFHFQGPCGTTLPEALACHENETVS
* = called active by the depositor; · = no result given. An excerpt weighted towards active compounds, which were near 2.1% of everything screened.

SMILES	PfHsp90 set2	ARNT TACC3 PPI	NSD2 HMT inh	Casp6 inh	SIRT5 block
COc1ccc(Cl)cc1NC(=O)CCN1CCN(Cc2ccccc2)CC1	1	-7	1	-1	22*
O=C(c1cc([N+](=O)[O-])ccc1N1CCCC1)N1CCCC1	0	4	0	5	16*
Nc1nnc(CC(=O)N/N=C/c2cc([N+](=O)[O-])cc(Br)c2O)s1	-2	9	15	33	47*
COc1ccc(NC(=O)Nc2ccc3c(c2)[C@@H]2C[C@@H](CC(=O)NCCc4ccccc4)O[C@H](CO)[C@@H]2O3)cc1	·	-3	·	4	2
CN1C(=O)c2cc(NC(=O)c3ccccc3Cl)ccc2OC[C@H]2O[C@@H](CC(=O)O)CC[C@H]21	·	-8	·	2	6
C[C@@H]1CN([C@H](C)CO)C(=O)c2cccc(NC(=O)c3nc4ccccc4s3)c2O[C@@H]1CN(C)C(=O)NC1CCCCC1	·	11	·	-1	34*
Cc1noc(C)c1S(=O)(=O)Nc1ccc2c(c1)C(=O)N([C@@H](C)CO)C[C@H](C)[C@@H](CN(C)S(=O)(=O)c1ccccc1)OCCCC[C@H](C)O2	·	-3	·	1	2
C#CCOCCOCCOCCNc1nc(N2CCN(C(=O)[C@H](CCCCN)n3cc(CN)nn3)CC2)nc(N2CCN(C(=O)[C@H](CCCCN)n3cc([C@@H](N)CC(N)=O)nn3)CC2)n1	16	36	·	-287	-3
CO[C@H]1CN(C)C(=O)c2cc(NS(C)(=O)=O)ccc2OC[C@@H](C)N(CC2CCOCC2)C[C@H]1C	·	-5	·	-4	-4
CN1CCN(CC(=O)Nc2ccccc2[N+](=O)[O-])CC1	1	-2	1	·	·
Cc1cccc(S(=O)(=O)N2C[C@H]3[C@@H](c4ccccc42)[C@H](CO)N3Cc2ccccn2)c1	·	20*	·	-2	0
CCC/C=C/c1ccc(CN2C(C)C(=O)N(Cc3cn(CCC4OCCCO4)nn3)CCS2(=O)=O)cc1 (centres undefined)	·	·	·	3	22*
Cc1noc(C)c1S(=O)(=O)N(C)C[C@@H]1OCCCC[C@H](C)Oc2ccc(NC(=O)NC3CCCCC3)cc2C(=O)N([C@H](C)CO)C[C@@H]1C	·	-4	·	2	3
Cc1ccc(C(=O)O)cc1-c1ccc(C=C2C(=O)c3ccccc3C2=O)o1	0	3	55*	37*	8
C[C@@H]1CN([C@@H](C)CO)C(=O)c2cc(NS(=O)(=O)c3ccc(Cl)cc3)ccc2O[C@H]1CN(C)Cc1ccc(Oc2ccccc2)cc1	·	-1	·	1	17*
O=C1CC(NS(=O)(=O)c2cc(F)ccc2F)CN1c1cccc(F)c1 (centres undefined)	0	-1	0	37*	-2
Cc1cccc(NS(=O)(=O)c2ccc(C(=O)NCC3(N4CCCCC4)CCCCC3)cc2)c1C	-3	-10	4	2	1
O=C(COC(=O)CC1CC2CCC1C2)NCc1ccccc1 (centres undefined)	·	-7	0	-4	35*
COC(=O)C1=C(C)N(CC(C)C)C(=S)NC1c1cccc(OC)c1 (centres undefined)	·	·	0	-2	29*
C[C@H](NC(=O)C[C@H]1C[C@@H]2c3cc(NC(=O)C4CCC4)ccc3O[C@@H]2[C@@H](CO)O1)c1ccccc1	·	-3	·	0	4
C[C@@H](O)C#Cc1cnc2c(c1)C(=O)N([C@@H](C)CO)C[C@H](C)[C@@H](CN(C)C(=O)c1ccncc1)O2	·	-8	·	0	1
O=C(Cc1ccccn1)N[C@@H]1CC[C@H](CCNC(=O)c2cc(Cl)cc(Cl)c2)O[C@H]1CO	·	-10	·	0	-4
CCOC(=O)N(O)c1ccc(C=Cc2ccccc2)cc1	-3	3	·	67*	0
CCOC(=O)COc1ccc(Br)cc1/C=C\c1[nH]c(=O)[nH]c(=O)c1[N+](=O)[O-]	34	-16	31	56*	2
CS(=O)(=O)C1=NSC2=NC(=O)/C(=C\c3ccc(OS(=O)(=O)c4ccccc4)cc3)C(=N)N21	-10	2	17	9	17*
SMILES	PfHsp90 set2	ARNT TACC3 PPI	NSD2 HMT inh	Casp6 inh	SIRT5 block
N/C(Cc1cccc2ccccc12)=N\OC(=O)c1ccc(Br)o1	·	·	·	0	-1
O=C(C[C@@H]1CC[C@H](NC(=O)c2ccc3c(c2)OCO3)[C@H](CO)O1)NCc1ccc(Cl)cc1	·	-5	·	0	0
CCOc1ccc(NC(=O)CN(C)C(=O)c2cc(C)nc3ccccc23)cc1OCC	8	18	1	37*	9
COCCn1c(-c2ccc(OC)cc2)nc2ccccc21	9	1	15	·	·
C[C@H]1CCCCO[C@H](CN(C)Cc2ccc(C(F)(F)F)cc2)[C@@H](C)CN([C@@H](C)CO)C(=O)c2cc(NS(=O)(=O)c3cccs3)ccc2O1	·	-2	·	4	16*
CC(C)Cc1ccc(CN2CC[C@@H](NS(=O)(=O)c3ccccc3)C2)cc1	·	-32	·	3	-2.2*
COC(=O)CNC(=O)CCC(=O)N1CCN(C(c2ccccc2)c2ccccc2)CC1	6	0	-1	1	6
CCC(=O)N1CC2(C1)[C@@H](c1ccccc1)[C@H](CO)N2C(=O)NC(C)C	·	·	·	0	4
Cc1ccc(C)c(NC(=S)N(CCN(C)C)C(C)c2ccccn2)c1 (centres undefined)	3	39	-6	-4	12
CCCNC(=O)C[C@H]1CC[C@H]2[C@@H](COC[C@@H](O)CN2C(=O)Nc2c(C)noc2C)O1	·	13	·	1	3
COc1ccc(C(C)=O)cc1CSc1nnc(Nc2c(C)cccc2C)s1	29	·	-3	0	21*
CC(=O)Nc1ccc(S(=O)(=O)NC2CC3CCC2C3)cc1 (centres undefined)	2	2	-2	0	-6
COc1ccccc1NC(=O)N[C@H]1CC[C@H](CCNC(=O)c2ccc3c(c2)OCO3)O[C@@H]1CO	·	11	·	-6	19*
CC(C)CC#Cc1ccc2c(c1)O[C@H](CN(C)C(=O)C1CCCCC1)[C@@H](C)CN([C@@H](C)CO)S2(=O)=O	·	14	·	1	27*
COc1cc(/C=N/Nc2ccccn2)cc(OC)c1O	-33	66*	8	2	4
O=C(C[C@@H]1CC[C@H]2[C@@H](COC[C@@H](O)CN2Cc2ccccc2F)O1)NCc1ccccc1F	·	-5	·	-5	0
COc1ccc(S(=O)(=O)Nc2ccc3c(c2)C(=O)N([C@@H](C)CO)C[C@@H](C)[C@H](CN(C)S(=O)(=O)c2ccccc2)OCCCC[C@H](C)O3)cc1	·	·	·	2	22*
O=C(C[C@H]1C[C@@H]2c3cc(NC(=O)Nc4ccccc4)ccc3O[C@@H]2[C@H](CO)O1)NC1CCCC1	·	6	·	6	0.5*
COC(=O)C1C(O)C(C)C(O)C(C)(O)/C=C\C=C(/C)C(=O)Nc2c(C)c(OC(C)=O)c3c(c2O)C(=O)C(C)=C2OCOC(=C23)/C(C)=C/C(C)(O)C(O)C(C)C1O (centres undefined)	8	29	11	57*	6
CN1CCC(=O)N(CCOc2ccccc2)CC1	3	60*	·	-5	·
O=C(CSc1nnc(COc2ccccc2)o1)N1CCOCC1	-29	-7	-3	2	23*
